Laboratory results as given in paper PMC4336329 (PLoS ONE, 2015).
The whole screen tested about 310,000 compounds, of which about 14,000 (4.5%) showed an effect of 50% or more. Effects have a minus sign here. For the sample, strong results were picked, then their nearest neighbours and some compounds at random.

target: human ether-à-go-go-related gene (hERG) potassium channel (human, UniProt Q12809); assay: primary screen, population patch clamp on CHO cells stably expressing hERG; higher = less effect of the substance
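Also: peak tail current of the secondary pulse compared with the same well before compound.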

Chain of human ether-à-go-go-related gene (hERG) potassium channel (Q12809 whole entry, looked up): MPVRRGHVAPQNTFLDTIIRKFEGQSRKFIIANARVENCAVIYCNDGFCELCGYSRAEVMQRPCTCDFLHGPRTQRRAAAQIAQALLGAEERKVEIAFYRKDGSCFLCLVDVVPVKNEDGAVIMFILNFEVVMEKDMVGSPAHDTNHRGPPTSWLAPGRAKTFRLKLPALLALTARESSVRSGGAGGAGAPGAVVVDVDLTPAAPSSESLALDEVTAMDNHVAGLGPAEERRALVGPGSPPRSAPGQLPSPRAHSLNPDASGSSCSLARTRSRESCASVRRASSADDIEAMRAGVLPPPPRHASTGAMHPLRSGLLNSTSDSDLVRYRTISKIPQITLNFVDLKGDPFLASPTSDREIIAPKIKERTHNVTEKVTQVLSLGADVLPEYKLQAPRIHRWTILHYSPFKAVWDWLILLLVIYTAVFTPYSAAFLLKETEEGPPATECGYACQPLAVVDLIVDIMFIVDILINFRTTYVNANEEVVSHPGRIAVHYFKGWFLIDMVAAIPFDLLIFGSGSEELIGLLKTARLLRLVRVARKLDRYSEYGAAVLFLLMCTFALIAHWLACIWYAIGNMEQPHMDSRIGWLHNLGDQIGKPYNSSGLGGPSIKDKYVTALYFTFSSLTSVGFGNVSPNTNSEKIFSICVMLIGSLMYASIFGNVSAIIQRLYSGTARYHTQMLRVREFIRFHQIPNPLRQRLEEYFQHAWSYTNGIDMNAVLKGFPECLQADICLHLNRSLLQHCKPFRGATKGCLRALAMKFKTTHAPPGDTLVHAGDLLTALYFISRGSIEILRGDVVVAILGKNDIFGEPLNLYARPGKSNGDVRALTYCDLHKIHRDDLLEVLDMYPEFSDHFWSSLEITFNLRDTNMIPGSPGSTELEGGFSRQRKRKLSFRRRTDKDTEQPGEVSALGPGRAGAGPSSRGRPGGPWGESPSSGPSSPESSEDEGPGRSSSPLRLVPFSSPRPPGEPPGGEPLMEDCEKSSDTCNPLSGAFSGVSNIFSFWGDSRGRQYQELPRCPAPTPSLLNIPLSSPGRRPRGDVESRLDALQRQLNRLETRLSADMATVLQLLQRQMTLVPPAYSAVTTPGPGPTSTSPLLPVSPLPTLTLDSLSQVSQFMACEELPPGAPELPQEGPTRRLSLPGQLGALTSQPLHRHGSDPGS

SMILES | hERG current change (%, negative = inhibition) at 10uM
CCN(CC)CCCNC(=O)CN1N=C(c2ccc(OC)cc2)CCC1=O | 14.5%
ClCc1csc(N/N=C/c2cccs2)n1 | 11.8%
COc1cccc(Nc2nc(-c3sc(N)nc3C)cs2)c1 | -18.2%
Cc1cccc(C)c1NC(=O)CN(C)C(=O)c1ccc(-n2cncn2)c([N+](=O)[O-])c1 | -6.43%
Cc1cccc(CSCCNC(=O)c2ccc(CN3CCOCC3)cc2)c1 | -28.3%
CCN1CCN(CCNC(=O)c2ccc3nc(-c4cccc(C)c4)c(-c4cccc(C)c4)nc3c2)CC1 | -73.9%
N#Cc1ccc(-c2ccc(OCC(O)CN3CCOCC3)cc2)cc1 (stereo not drawn) | -18.4%
COc1cccc(CNC(=O)CSC(=S)N2CCCC2)c1 | 2.79%
CSc1nnc(SCC(=O)N(C)c2c(N)n(Cc3ccccc3)c(=O)[nH]c2=O)s1 | 5.79%
Cc1ccc(C2NC(=S)NC3=C2N2CCC3CC2)cc1 (stereo not drawn) | 1.2%
Cc1ccccc1OC(C)C(=O)NCCC1=CCCCC1 (stereo not drawn) | -1.85%
CCc1ccccc1OCCCCN1CCCC1.O=C(O)C(=O)O | -40%
COc1ccc(N(CC(O)Cn2c3ccccc3c3ccccc32)S(=O)(=O)c2ccccc2)cc1 (stereo not drawn) | 3.8%
Cl.O=C(c1ccco1)N1CCN(C(c2ccccc2F)c2nnnn2CC2CCCO2)CC1 (stereo not drawn) | -17.2%
COc1ccc(S(=O)(=O)NCc2ccncc2)cc1NC(=O)c1ccccc1 | -34.7%
O=C(CCC(=O)N1CCOc2ccc(Cl)cc21)N1CCN(c2ccccn2)CC1 | -57.5%
CC(C)(C)OC(=O)NCCCCCNC(=O)c1[nH]cnc1C(=O)NC1CCN(C(=O)OC(C)(C)C)CC1 | -78.1%
O=C(c1ccc2nc(-c3ccco3)c(-c3ccco3)nc2c1)N1CCN(c2ccccc2)CC1 | -15.4%
O=C(c1ccc(Cl)cc1Cl)N1CCC(C(=O)N2CCOCC2)CC1 | 9.99%
COC(=O)c1ccc(C(=O)NC2CCCc3c2cnn3-c2ccc(C)c(C)c2)cc1 (stereo not drawn) | 6.54%
O=C(Nc1ccccc1Cl)O/N=C(/c1ccccc1)c1ccccn1 | 6.47%
CCOc1ccc(N2CC(C(=O)N3CCCCCC3)CC2=O)cc1 (stereo not drawn) | -7.34%
CCOc1ccc(NC(=O)c2ccc(CN3CCc4ccccc4C3)cc2)cc1 | 0.805%
Fc1ccc(N2CCN(c3cnc4ccccc4n3)CC2)cc1 | 6.24%

SMILES | hERG current change (%, negative = inhibition) at 10uM
O=C(c1cccc(S(=O)(=O)N2CCCCCC2)c1)N1CCN(c2ccccc2)CC1 | -68.8%
Cc1ccc(C(=O)N2CCc3ccccc32)cc1NC(=O)c1ccco1 | -68.1%
O=C(NCCS(=O)(=O)N1CCN(c2cccc(Cl)c2)CC1)c1cc(=O)c2ccccc2o1 | 5.36%
Cn1c(OCc2cccnc2)nc2c1c(=O)n(Cc1ccc(Br)cc1)c(=O)n2C | -57.3%
Cc1ccc(C2=CC(=O)C[C@H](c3ccc(F)cc3)C2)cc1 | 19.4%
COc1ccc(N2CCN(CCCNC(=S)Nc3c(C)cccc3C)CC2)cc1 | -52.4%
C=CCn1c(SCC(=O)NC(=O)NC2CCCC2)nnc1C1CCCCC1 | 3.7%
CCOC(=O)c1cnc(SC)nc1Oc1cccc(NC(=O)c2ccc(C)cc2)c1 | 11.4%
COCCCN(C(=O)CCOc1ccc(C)cc1)c1c(N)n(Cc2ccccc2)c(=O)[nH]c1=O | -20.2%
Cc1ccc(OCC(O)CN2CCOCC2)cc1 (stereo not drawn) | 8.2%
CC(=O)NC(CC(=O)O)c1ccc([N+](=O)[O-])cc1 (stereo not drawn) | 10.6%
Cc1ccc(C(C)C)c(OCC(=O)NCC(c2cccs2)N2CCOCC2)c1 (stereo not drawn) | -48.1%
COc1ccccc1-c1nnc2sc(COc3ccccc3)nn12 | -2.14%
CCc1noc(C)c1C(=O)N1CCCC(C(=O)c2cc(F)ccc2F)C1 (stereo not drawn) | -41.2%
O=C(Cc1ccc(S(=O)(=O)N2CCOCC2)s1)NCCOc1ccccc1 | -8.35%
Cc1nonc1OCCNCCNc1ccc([N+](=O)[O-])cc1Cl | -49.7%
OCCC1CN(CCCc2ccccc2)CCN1Cc1ccccc1 (stereo not drawn) | -64%
Cc1nc2c(c(C)nn2-c2ccccc2)c(C)c1CCC(=O)Nc1ccc(CN2CCCC2)cc1 | -61%
N/C(=N\OC(=O)c1ccccc1Cl)c1ccccc1 | -16.2%
COc1ccc(-n2cc(CN(C)C(C)c3ccncn3)c(-c3cccc(F)c3)n2)cc1 (stereo not drawn) | -39.9%
C=CCOC(=O)C1=C(C)NC(SCC(=O)N(CC)CC)=C(C#N)C1c1ccco1 (stereo not drawn) | -51.3%
O=S1(=O)N(Cc2ccccc2F)CCCN1Cc1c(F)cccc1Cl | 7.29%
N#Cc1nc(-c2ccc(F)cc2)oc1NCCCn1ccnc1 | -49.3%
CCOC(=O)c1ccc(NC(=O)c2ccc(C)c(S(=O)(=O)N3CCOCC3)c2)cc1 | -33.4%
